# Data taken from the supplement of paper PMC10849652.
# Of roughly 8,800 targets only a part is listed; those with a hit were picked by preference. About 0.5% of all pairs of compound and target were hits. A number with no mark means an inactive call.
# What was measured:
# Experiment in all cases: log2 fold change, soluble protein after heating vs DMSO (PISA); higher = thermal stabilisation; K562 lysate, 10 uM; active = over 0.2 and 3.5 SD of the protein, either way, in both replicates (recomputed)
# alvocidib = compound: CN1CC[C@H](c2c(O)cc(O)c3c(=O)cc(-c4ccccc4Cl)oc23)[C@H](O)C1 [alvocidib]
# Procedure, shortened: (§1)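 Values give the log-two fold change in thermal stability against solvent controls, from duplicates. Crude K562 extract at 1 mg/mL protein, made by dounce homogenisation in PBS pH 7.4 with 1 mM MgCl2, was treated with 10 μM compound for 30 min. After 3 min heating across 48°C-58°C, aliquots were pooled, adjusted to 0.5% NP-40 at 4°C and centrifuged at 21,000xg for 90 min. The supernatant was measured by TMTpro 16plex LC-MS/MS with channel sums equalised.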
# Tubastatin A = compound: CN1CCc2c(c3ccccc3n2Cc2ccc(C(=O)NO)cc2)C1 [Tubastatin A]
# Procedure, shortened: as §1
# [1] = compound: CNC(=O)C1=CC=CC=C1NC2=NC(=NC=C2Cl)NC3=C(C=C(C=C3)N4CCOCC4)OC
# Procedure, shortened: as §1
# defactinib = compound: CNC(=O)c1ccc(Nc2ncc(C(F)(F)F)c(NCc3nccnc3N(C)S(C)(=O)=O)n2)cc1 [defactinib]
# Procedure, shortened: as §1
# [2] = compound: CNc1nc(-c2ccc3c(N)n[nH]c3c2)cc(N2C[C@@H](C(=O)NC3CCCCC3)CC[C@H]2C)n1
# Procedure, shortened: as §1
# encorafenib = compound: COC(=O)N[C@@H](C)CNc1nccc(-c2cn(C(C)C)nc2-c2cc(Cl)cc(NS(C)(=O)=O)c2F)n1 [encorafenib]
# Procedure, shortened: as §1
# [3] = compound: COC(=O)[C@H](CCSC)NC(=O)C1=C(C=C(C=C1)NC[C@H](CS)N)C2=CC=CC=C2
# Procedure, shortened: as §1
# alisertib = compound: COc1cc(Nc2ncc3c(n2)-c2ccc(Cl)cc2C(c2c(F)cccc2OC)=NC3)ccc1C(=O)O [alisertib]
# Procedure, shortened: as §1
# [4] = compound: COc1cc2nc(-c3cc(F)ccc3O)nc(N[C@@H]3CNC[C@H]3C(C)(C)O)c2cc1OC
# Procedure, shortened: as §1
# gefitinib = compound: COc1cc2ncnc(Nc3ccc(F)c(Cl)c3)c2cc1OCCCN1CCOCC1 [gefitinib]
# Procedure, shortened: as §1
# lapatinib = compound: CS(=O)(=O)CCNCc1ccc(-c2ccc3ncnc(Nc4ccc(OCc5cccc(F)c5)c(Cl)c4)c3c2)o1 [lapatinib]
# Procedure, shortened: as §1
# pictilisib = compound: CS(=O)(=O)N1CCN(Cc2cc3nc(-c4cccc5[nH]ncc45)nc(N4CCOCC4)c3s2)CC1 [pictilisib]
# Procedure, shortened: as §1
# crizotinib = compound: C[C@@H](Oc1cc(-c2cnn(C3CCNCC3)c2)cnc1N)c1c(Cl)ccc(F)c1Cl [crizotinib]
# Procedure, shortened: as §1
# [5] = compound: C[C@H](C1=CC=C(C=C1)C(=O)NC2=C3C=CNC3=NC=C2)N
# Procedure, shortened: as §1
# duvelisib = compound: C[C@H](Nc1ncnc2nc[nH]c12)c1cc2cccc(Cl)c2c(=O)n1-c1ccccc1 [duvelisib]
# Procedure, shortened: as §1
# gandotinib = compound: Cc1cc(Nc2cc(CN3CCOCC3)c3nc(C)c(Cc4ccc(Cl)cc4F)n3n2)n[nH]1 [gandotinib]
# Procedure, shortened: as §1
# tozasertib = compound: Cc1cc(Nc2cc(N3CCN(C)CC3)nc(Sc3ccc(NC(=O)C4CC4)cc3)n2)n[nH]1 [tozasertib]
# Procedure, shortened: as §1
# doramapimod = compound: Cc1ccc(-n2nc(C(C)(C)C)cc2NC(=O)Nc2ccc(OCCN3CCOCC3)c3ccccc23)cc1 [doramapimod]
# Procedure, shortened: as §1
# bafetinib = compound: Cc1ccc(NC(=O)c2ccc(CN3CC[C@H](N(C)C)C3)c(C(F)(F)F)c2)cc1Nc1nccc(-c2cncnc2)n1 [bafetinib]
# Procedure, shortened: as §1
# [6] = compound: Cc1cccc(CC(=O)N2CCc3c2ccc(-c2cn(C)c4ncnc(N)c24)c3F)n1
# Procedure, shortened: as §1
# Chain of UniProt P53609 (P53609 whole entry, looked up): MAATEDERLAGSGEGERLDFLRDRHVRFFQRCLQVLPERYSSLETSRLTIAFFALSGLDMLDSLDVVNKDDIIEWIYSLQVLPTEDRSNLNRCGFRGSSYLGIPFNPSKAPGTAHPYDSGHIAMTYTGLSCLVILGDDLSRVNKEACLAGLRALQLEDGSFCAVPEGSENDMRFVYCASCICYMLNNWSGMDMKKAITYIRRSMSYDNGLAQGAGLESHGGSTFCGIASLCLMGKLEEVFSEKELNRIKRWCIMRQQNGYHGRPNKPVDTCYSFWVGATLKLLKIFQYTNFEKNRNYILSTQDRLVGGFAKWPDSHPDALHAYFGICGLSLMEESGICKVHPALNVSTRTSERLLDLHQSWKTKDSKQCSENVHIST
# Chain of UniProt Q9BRX2 (Q9BRX2 whole entry, looked up): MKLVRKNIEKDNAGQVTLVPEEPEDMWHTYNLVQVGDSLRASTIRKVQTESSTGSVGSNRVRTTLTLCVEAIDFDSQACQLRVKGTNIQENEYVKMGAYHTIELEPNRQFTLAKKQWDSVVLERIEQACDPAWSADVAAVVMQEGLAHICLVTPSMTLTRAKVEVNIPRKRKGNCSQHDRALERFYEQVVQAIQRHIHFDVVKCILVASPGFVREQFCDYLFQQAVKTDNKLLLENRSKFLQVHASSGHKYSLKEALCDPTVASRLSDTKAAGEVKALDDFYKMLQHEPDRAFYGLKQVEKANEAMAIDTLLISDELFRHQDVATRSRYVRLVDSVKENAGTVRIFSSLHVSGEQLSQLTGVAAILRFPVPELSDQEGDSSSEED
# Chain of UniProt P15735 (P15735 whole entry, looked up): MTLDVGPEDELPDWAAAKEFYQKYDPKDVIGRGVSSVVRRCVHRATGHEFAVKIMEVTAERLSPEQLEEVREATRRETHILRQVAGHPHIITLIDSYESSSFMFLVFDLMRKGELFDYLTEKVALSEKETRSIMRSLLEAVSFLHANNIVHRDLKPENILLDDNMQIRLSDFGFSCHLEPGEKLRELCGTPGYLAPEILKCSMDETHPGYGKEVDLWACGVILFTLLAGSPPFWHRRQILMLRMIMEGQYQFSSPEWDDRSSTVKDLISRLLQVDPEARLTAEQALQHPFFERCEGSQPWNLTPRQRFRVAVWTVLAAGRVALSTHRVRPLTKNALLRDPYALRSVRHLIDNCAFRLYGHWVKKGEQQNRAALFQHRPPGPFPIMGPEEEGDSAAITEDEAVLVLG
# Chain of UniProt Q13492 (Q13492 whole entry, looked up): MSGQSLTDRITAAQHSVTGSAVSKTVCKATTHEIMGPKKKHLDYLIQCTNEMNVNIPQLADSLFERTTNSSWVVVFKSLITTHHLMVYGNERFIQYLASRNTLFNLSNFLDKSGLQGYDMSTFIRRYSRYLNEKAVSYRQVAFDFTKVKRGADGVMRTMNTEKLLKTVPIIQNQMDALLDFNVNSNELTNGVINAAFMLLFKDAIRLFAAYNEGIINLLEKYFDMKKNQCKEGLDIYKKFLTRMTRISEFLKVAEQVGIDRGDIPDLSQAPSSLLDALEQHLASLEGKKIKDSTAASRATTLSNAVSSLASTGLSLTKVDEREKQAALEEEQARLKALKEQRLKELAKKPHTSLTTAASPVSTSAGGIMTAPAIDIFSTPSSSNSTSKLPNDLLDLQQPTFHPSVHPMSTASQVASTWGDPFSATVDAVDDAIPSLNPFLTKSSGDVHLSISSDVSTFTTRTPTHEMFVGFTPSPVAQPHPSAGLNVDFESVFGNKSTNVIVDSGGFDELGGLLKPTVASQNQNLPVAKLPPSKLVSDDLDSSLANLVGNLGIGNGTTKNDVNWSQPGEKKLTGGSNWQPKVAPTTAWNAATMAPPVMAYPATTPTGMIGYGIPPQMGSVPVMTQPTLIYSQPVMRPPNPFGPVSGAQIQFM
# Chain of UniProt O00264 (O00264 whole entry, looked up): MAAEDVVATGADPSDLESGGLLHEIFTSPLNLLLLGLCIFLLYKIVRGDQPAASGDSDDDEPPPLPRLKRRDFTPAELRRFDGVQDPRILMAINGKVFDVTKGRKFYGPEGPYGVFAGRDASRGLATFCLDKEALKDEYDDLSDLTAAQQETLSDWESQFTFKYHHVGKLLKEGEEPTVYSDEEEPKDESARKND
# Chain of UniProt Q9UHV9 (Q9UHV9 whole entry, looked up): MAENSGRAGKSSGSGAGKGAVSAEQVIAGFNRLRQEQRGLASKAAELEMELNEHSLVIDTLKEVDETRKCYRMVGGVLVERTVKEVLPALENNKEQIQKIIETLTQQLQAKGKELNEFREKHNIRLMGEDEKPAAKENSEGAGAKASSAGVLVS
# Chain of UniProt P42338 (P42338 whole entry, looked up): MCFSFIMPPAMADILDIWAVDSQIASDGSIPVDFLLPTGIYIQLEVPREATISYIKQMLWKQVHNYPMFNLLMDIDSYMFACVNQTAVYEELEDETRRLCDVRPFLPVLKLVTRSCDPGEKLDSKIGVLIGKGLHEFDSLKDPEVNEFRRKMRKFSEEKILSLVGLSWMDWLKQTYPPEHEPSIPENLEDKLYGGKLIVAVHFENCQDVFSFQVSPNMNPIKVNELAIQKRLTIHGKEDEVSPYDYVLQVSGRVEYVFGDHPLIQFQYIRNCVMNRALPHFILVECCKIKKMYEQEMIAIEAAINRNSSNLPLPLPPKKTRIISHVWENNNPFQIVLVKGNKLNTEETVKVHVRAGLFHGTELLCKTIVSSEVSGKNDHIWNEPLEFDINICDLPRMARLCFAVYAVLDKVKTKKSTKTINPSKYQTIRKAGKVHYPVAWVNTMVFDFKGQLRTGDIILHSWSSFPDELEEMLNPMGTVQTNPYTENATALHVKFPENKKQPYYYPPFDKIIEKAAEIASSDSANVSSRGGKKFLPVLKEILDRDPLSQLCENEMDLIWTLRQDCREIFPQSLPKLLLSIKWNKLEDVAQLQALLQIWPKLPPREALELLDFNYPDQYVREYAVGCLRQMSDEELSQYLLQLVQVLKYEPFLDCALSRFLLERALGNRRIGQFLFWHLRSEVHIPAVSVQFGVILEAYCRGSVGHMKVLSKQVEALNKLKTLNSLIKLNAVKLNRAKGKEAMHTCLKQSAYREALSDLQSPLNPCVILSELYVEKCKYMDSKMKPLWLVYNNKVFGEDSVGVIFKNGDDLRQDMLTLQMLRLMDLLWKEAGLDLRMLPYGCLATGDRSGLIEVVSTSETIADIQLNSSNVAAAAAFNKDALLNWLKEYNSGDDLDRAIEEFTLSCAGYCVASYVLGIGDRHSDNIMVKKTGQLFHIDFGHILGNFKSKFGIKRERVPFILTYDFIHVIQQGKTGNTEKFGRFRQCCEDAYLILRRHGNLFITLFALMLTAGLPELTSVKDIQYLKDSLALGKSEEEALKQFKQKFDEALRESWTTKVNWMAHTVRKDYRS
# Chain of UniProt Q9H4Z3 (Q9H4Z3 whole entry, looked up): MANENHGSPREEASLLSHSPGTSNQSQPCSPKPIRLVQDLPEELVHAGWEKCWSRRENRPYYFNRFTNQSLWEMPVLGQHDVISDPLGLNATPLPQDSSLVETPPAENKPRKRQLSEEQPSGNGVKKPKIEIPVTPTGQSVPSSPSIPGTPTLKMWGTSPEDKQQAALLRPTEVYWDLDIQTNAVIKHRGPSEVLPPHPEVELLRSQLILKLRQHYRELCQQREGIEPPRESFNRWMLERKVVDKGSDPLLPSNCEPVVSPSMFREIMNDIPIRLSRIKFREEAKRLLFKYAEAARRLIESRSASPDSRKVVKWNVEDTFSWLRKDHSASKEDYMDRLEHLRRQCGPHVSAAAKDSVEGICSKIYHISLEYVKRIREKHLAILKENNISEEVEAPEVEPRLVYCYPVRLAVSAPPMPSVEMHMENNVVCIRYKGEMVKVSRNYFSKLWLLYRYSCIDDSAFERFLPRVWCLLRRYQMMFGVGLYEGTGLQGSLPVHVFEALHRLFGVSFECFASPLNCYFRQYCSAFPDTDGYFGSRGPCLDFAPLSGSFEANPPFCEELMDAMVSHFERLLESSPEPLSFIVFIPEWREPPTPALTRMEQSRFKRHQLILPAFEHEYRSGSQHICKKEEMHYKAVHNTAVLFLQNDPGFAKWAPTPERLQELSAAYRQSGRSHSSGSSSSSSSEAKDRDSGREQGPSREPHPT
# Chain of UniProt P13667 (P13667 whole entry, looked up): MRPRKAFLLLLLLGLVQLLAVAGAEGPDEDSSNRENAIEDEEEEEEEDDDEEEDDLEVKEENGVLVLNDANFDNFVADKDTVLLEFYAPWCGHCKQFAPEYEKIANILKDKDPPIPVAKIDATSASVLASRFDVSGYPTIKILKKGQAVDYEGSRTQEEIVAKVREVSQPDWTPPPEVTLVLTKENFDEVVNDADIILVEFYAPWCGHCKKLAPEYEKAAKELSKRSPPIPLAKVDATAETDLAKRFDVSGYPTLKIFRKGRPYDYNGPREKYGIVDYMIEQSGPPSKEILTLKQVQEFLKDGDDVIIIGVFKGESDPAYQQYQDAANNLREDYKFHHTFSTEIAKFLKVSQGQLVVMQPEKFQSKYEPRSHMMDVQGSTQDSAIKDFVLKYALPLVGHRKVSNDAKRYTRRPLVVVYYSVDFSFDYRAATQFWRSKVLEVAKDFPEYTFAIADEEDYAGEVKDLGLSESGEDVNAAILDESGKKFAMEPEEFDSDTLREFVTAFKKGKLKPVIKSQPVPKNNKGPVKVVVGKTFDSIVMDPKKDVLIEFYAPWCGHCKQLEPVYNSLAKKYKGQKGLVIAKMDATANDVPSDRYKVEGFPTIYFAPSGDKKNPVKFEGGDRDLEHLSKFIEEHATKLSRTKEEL
# Chain of UniProt P67775 (P67775 whole entry, looked up): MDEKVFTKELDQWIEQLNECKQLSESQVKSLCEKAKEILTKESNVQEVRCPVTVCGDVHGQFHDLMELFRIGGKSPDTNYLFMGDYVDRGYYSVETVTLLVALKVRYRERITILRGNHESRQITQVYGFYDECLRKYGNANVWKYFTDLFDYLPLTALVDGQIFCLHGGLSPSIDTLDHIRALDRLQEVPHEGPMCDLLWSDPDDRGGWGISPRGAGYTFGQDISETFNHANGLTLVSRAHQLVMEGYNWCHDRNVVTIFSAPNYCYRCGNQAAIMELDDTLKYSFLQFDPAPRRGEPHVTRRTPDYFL
Target,log2 fold change (alvocidib),log2 fold change (Tubastatin A),log2 fold change [1],log2 fold change (defactinib),log2 fold change [2],log2 fold change (encorafenib),log2 fold change [3],log2 fold change (alisertib),log2 fold change [4],log2 fold change (gefitinib),log2 fold change (lapatinib),log2 fold change (pictilisib),log2 fold change (crizotinib),log2 fold change [5],log2 fold change (duvelisib),log2 fold change (gandotinib),log2 fold change (tozasertib),log2 fold change (doramapimod),log2 fold change (bafetinib),log2 fold change [6]
PDIA4 (UniProt P13667),0.025,0.05,-0.008,-0.042,-0.012,-0.011,-0.027,-0.007,-0.001,-0.011,-0.018,0.006,0.09,0.029,-0.011,-0.026,0,-0.057,0.014,-0.045
PICALM (UniProt Q13492),-0.021,0.029,-0.032,-0.037,-0.033,0.042,0.014,0.008,0.017,0.008,0.012,0.001,0.024,0.052,0.012,0.022,0.013,0.028,-0.055,-0.007
PMS2 (UniProt P54278),-0.001,-0.129,0.03,0.021,0.103,0.038,0.089,0.009,0.02,0.024,0.016,0.021,-0.038,-0.036,0,-0.064,-0.014,-0.038,0.021,0.037
PDPK1 (UniProt O15530),0.009,-0.121,0.107,0.21,0.501 (active),-0.019,0.109,0.153,0.15,0.016,-0.04,-0.051,0.03,0.262,-0.039,0.092,-0.029,-0.012,-0.021,-0.211
PFDN2 (UniProt Q9UHV9),0.063,0.01,-0.035,0.026,-0.012,0.05,-0.025,0.033,0.007,0.012,-0.001,-0.017,0.054,0.365 (active),0,-0.1,0.053,0.005,-0.064,-0.13
PHKG2 (UniProt P15735),0.107,-0.044,0.268,0.001,0.033,-0.039,0.056,-0.045,0.192,0.03,-0.07,-0.069,0.166,0,-0.008,0.061,-0.051,0.031,0.015,-0.107
PRKCSH (UniProt P14314),0.009,0.039,-0.001,-0.014,-0.035,-0.003,-0.036,-0.006,0.024,0.024,-0.004,-0.004,0.062,0.046,0.022,-0.023,0.02,-0.042,0.05,-0.088
POLR3E (UniProt Q9NVU0),0.011,-0.08,0.009,0.02,0.009,0.004,0.104,0.024,-0.003,0.009,-0.014,-0.001,0.003,-0.001,0.01,-0.028,-0.011,-0.001,-0.018,0.013
PGRMC1 (UniProt O00264),-0.026,0.01,-0.022,0.02,-0.014,0.006,-0.258 (active),0.006,0.006,0.03,0.001,-0.023,0.057,-0.011,-0.024,0.047,0.035,-0.052,0.004,0.018
PIK3R1 (UniProt P27986),0.032,-0.037,0.075,-0.066,-0.039,-0.025,-0.111,0.078,0.023,-0.045,0.002,0.374,-0.015,0.033,0.534 (active),0.171,0.039,-0.02,0.007,-0.011
PPP2CA (UniProt P67775),-0.062,-0.018,0.026,-0.064,-0.019,0.128,-0.374 (active),-0.016,-0.013,-0.009,-0.028,-0.001,0.159,0.051,-0.024,-0.022,-0.116,-0.049,0.053,0.03
PGGT1B (UniProt P53609),0.032,0.036,-0.068,0.022,-0.117,-0.039,0.454 (active),-0.011,-0.032,-0.021,0.013,-0.012,0.01,0.013,-0.019,-0.158,0.083,0.047,0.076,-0.074
PCIF1 (UniProt Q9H4Z3),0.038,0.006,-0.024,0.051,0.02,0.017,0.02,0.04,0.01,-0.051,-0.059,-0.016,-0.001,-0.239 (active),0.216,0.074,-0.003,0.017,-0.059,0.09
PELO (UniProt Q9BRX2),0.149,-0.086,0.026,-0.022,-0.043,0.056,0.084,0.008,0.006,0.006,0.036,0.001,-0.064,0.369 (active),-0.039,-0.202,0.022,0.019,-0.054,-0.175
PRMT8 (UniProt Q9NR22),-0.11,-0.019,0.001,-0.103,-0.005,-0.002,0.004,-0.01,0.016,0.034,-0.011,0.004,-0.037,-0.256 (active),0.012,0.071,0.008,-0.001,-0.112,0.168
PIK3CB (UniProt P42338),-0.002,-0.123,0.056,-0.044,-0.013,-0.02,-0.126,-0.01,-0.011,-0.019,-0.007,0.497 (active),-0.068,0.022,0.645 (active),0.096,0.017,-0.006,-0.034,0.012
